These results are taken from PubChem BioAssay (EPA / NIEHS).

Several values for one entry are separate records, joined by “and”; a condition that tells them apart may be missing. Identical values can stand only once. Results filed as inconclusive are left out. Activity calls are given as the source filed them. How the source made its calls, unless noted: active means hit-call score of the fitted dose curve at least 0.9, where 1 is the maximum; inactive means score below 0.9.

Assay [1] is described as follows: ATG_NRF2_ARE_CIS: Attagene CIS-FACTORIAL HepG2 Assay for human Nuclear Factor Erythroid 2 Related Factor 2 (NFR2) response to Antioxidant Response Elements (ARE) (AID 2282992).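 On AC50: reporter mRNA level measured by RT-PCR and capillary electrophoresis fluorescence.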 The conditions noted are these: HepG2 Attagene ARE/NRF2 reporter, transcription factor activity; actives raise or lower the signal. The method, boiled down:
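Endogenous transcription factor activity in human liver HepG2 cells is tracked via a cis-element-driven reporter within a multiplexed set. mRNA induction is read by RT-PCR and capillary electrophoresis after 24 h, with DMSO as baseline.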

In assay [2] the target is Cellular tumor antigen p53 (Homo sapiens) (UniProt P04637). Nature of the assay: ATG_p53_CIS: Attagene CIS-FACTORIAL HepG2 Assay for human p53 Transcription Factor (AID 2282994). The conditions noted are these: HepG2 p53 cis-element reporter, Attagene mRNA; actives raise or lower the signal. The method, boiled down:
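Steps: transfect HepG2 with multiplexed cis reporter constructs; dose chemicals 24 h; extract RNA, reverse-transcribe, PCR-amplify reporter sequences; FAM-label, HpaI-digest, resolve fragments by CE. Activity fitted both directions relative to DMSO.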

Assay [3] concerns the target human Peroxisome Proliferator-activated Receptor alpha (PPARa), PPARA (gene 5465) (UniProt Q07869). Nature of the assay: ATG_PPARa_TRANS: Attagene TRANS-FACTORIAL HepG2 Assay for human Peroxisome Proliferator-activated Receptor alpha (PPARa) (AID 2283001; active means hit-call score of the fitted dose curve at least 0.9, where 1 is the maximum;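 on AC50: potency for gain of reporter signal over DMSO so agonist or activator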). The method, boiled down: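 Transfected HepG2 cells treated with test chemical for 24 h. RNA isolated, reverse-transcribed with oligo(dT), PCR-amplified, FAM-labelled and HpaI-digested. Fragments sized by capillary electrophoresis; gain-of-signal fit relative to DMSO.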

Assay [4] can be described thus: ATG_Oct_MLP_CIS: Attagene CIS-FACTORIAL HepG2 Assay for human Octamer-Binding Transcription Factor (Oct) (AID 2282993). The conditions noted are these: HepG2 Attagene cis-factorial Oct reporter, mRNA; actives raise or lower the signal. The method, boiled down: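 Using HepG2 cells bearing transfected cis-reporter constructs, mRNA induction was read after 24 h by fluorescent RT-PCR and capillary electrophoresis, with DMSO defining baseline for gain- or loss-of-signal fits.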

Assay [5] is described as follows: BSK_3C_TissueFactor: BioMAP Diversity Plus: 3C Assay for Tissue Factor Biomarker Activity (AID 2282997). The conditions noted are these: BioMAP 3C HUVEC, tissue factor biomarker readout; actives raise or lower the signal. The method, boiled down:
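HUVEC, 3C system, 24 h post-dose; Tissue Factor by ELISA; bidirectional fit vs DMSO baseline.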

A short description of assay [6]: BSK_3C_uPAR: BioMAP Diversity Plus: 3C Assay for Urokinase-type plasminogen activator receptor (uPAR) Biomarker Activity (AID 2282998). The conditions noted are these: BioMAP 3C HUVEC, uPAR biomarker ELISA; actives raise or lower the signal. In short, it runs like this: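 In this endothelial cell-based assay, human umbilical vein primary cells were treated with chemicals and harvested at 24 h. uPAR was quantified using ELISA, with gains or losses fitted relative to DMSO controls.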
For orientation: An ELISA detects its analyte on a solid surface through an enzyme-linked reagent.

Assay [7] can be described thus: BSK_3C_VCAM1: BioMAP Diversity Plus: 3C Assay for Vascular cell adhesion molecule 1 (VCAM1) Biomarker Activity (AID 2282999). The conditions noted are these: BioMAP 3C HUVEC, VCAM1 ELISA, cytokine-stimulated; actives raise or lower the signal. In short, it runs like this: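 Activity fitted in both directions relative to DMSO, with ELISA measurement of the surface marker on primary HUVEC (3C) at 24 h post-treatment; parallel SRB staining (0.1% SRB, TCA-fixed, 560 nm) flagged overt cytotoxicity.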

The nature of assay [8]: BSK_4H_Eotaxin3: BioMAP Diversity Plus: 4H Assay for Eotaxin 3 Biomarker Activity (AID 2283000).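 On outcome: CCL26 protein level quantified by ELISA in parallel with SRB cytotoxicity check.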 The conditions noted are these: primary human endothelial cells (HUVEC); actives raise or lower the signal. The method, boiled down:
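Readout is Eotaxin-3 (CCL26) level by ELISA in primary human umbilical vein endothelial cells harvested 24 h after chemical exposure; activity fitted in both directions against DMSO control.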

The target in assay [9] is human Peroxisome Proliferator-activated Receptor delta (PPARd), PPARD (gene 5467) (UniProt Q03181). The assay is described as follows: ATG_PPARd_TRANS: Attagene TRANS-FACTORIAL HepG2 Assay for human Peroxisome Proliferator-activated Receptor delta (PPARd) (AID 2283002; active means hit-call score of the fitted dose curve at least 0.9, where 1 is the maximum). In short, it runs like this: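 Read-out is induced reporter mRNA, quantified by RT-PCR with fluorescent labelling and capillary electrophoresis after 24 h dosing. Cells are HepG2 transiently carrying multiple GAL4-UAS reporter units driven by exogenous NR-GAL4 chimeras; DMSO serves as baseline.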

A word on the AC50: it is the concentration giving half of the maximal activity seen.

Cellular tumor antigen p53 (Homo sapiens), sequence (P04637 whole entry, looked up, the tested form may be a part): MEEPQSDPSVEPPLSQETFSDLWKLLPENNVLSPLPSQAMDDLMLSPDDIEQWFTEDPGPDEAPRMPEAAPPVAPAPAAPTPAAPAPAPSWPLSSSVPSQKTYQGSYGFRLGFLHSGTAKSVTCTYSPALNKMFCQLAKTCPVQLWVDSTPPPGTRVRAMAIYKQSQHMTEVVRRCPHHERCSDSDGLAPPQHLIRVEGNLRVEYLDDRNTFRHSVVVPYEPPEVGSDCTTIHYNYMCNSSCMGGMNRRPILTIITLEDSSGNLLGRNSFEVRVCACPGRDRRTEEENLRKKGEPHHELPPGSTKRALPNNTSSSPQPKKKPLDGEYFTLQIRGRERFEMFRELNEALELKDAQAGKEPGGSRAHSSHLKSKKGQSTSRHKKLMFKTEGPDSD
human Peroxisome Proliferator-activated Receptor delta (PPARd), PPARD (gene 5467), sequence (Q03181 whole entry, looked up, the tested form may be a part): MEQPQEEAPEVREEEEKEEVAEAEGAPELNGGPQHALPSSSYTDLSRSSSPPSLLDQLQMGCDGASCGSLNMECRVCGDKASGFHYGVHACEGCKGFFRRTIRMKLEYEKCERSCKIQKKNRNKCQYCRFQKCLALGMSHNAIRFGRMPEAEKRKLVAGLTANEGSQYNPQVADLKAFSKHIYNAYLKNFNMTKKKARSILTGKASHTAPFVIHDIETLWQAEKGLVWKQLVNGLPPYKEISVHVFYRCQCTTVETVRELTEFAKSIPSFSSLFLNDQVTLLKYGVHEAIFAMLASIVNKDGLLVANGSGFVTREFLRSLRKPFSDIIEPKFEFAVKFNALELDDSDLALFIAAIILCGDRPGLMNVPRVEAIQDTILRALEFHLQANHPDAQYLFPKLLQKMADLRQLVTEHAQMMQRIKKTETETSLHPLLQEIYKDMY
human Peroxisome Proliferator-activated Receptor alpha (PPARa), PPARA (gene 5465), sequence (Q07869 whole entry, looked up, the tested form may be a part): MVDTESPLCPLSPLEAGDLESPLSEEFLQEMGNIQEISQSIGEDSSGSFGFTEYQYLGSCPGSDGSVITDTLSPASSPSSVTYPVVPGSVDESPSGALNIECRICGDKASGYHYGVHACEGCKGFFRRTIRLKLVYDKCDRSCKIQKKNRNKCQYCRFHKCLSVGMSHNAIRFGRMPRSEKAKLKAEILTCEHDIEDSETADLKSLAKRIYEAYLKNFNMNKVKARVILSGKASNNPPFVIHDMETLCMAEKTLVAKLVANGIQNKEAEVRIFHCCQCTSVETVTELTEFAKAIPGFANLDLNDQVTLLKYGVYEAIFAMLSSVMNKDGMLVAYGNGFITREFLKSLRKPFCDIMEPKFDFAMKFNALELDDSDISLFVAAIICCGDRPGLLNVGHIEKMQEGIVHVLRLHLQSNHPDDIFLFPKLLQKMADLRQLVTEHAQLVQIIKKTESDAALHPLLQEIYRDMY

Regarding `O=[N+]([O-])c1ccccc1O`, the compound was classed as inactive in assay [1], in assay [2] and in [3].
With `O=c1nc(O)n(Cl)c(=O)n1Cl`, the compound was called inactive in [1] and in [3].
On to `O=[N+]([O-])c1c2ccccc2cc2ccccc12`, for which the AC50 in assay [1] was 5 µM (active). For the same compound, the compound was called inactive in [2].
Consider `C=CCc1ccccc1O`, for which the compound was called inactive in assay [1], in assay [2] and in assay [3].
Regarding `C=CC(=O)NC(C)(C)CC(C)=O`, the compound was classed as inactive in assay [1], in assay [4], in [2] and in assay [3].
As to `CCOC(=O)Cc1ccccc1`, the outcome in assay [1], in assay [4] and in assay [3] was inactive.
Turning to `CC(C)N(C(=O)CCl)c1ccccc1`, the AC50 is 2.75 µM (active) in [1]; 52.8 µM (active) in assay [4]; 20 µM (active) in [6]; 20 µM (active) in [7]; 20 µM (active) in [8]. Besides, the result in assay [5] was inactive.
Regarding `Brc1ccc(Br)cc1`, the compound was classed as inactive in [1], in assay [4], in assay [2] and in assay [3].
Take `CN(C)C(=S)S`: in [1], the AC50 was 26.8 µM (active). In addition, the outcome in [5], in assay [6], in assay [7] and in assay [8] was inactive.
Take `CC1CC(=O)O1` (stereo not drawn): the compound was classed as inactive in assay [1], in assay [4] and in [9].
Regarding `Oc1c(Cl)cc(Cl)cc1Cl`, the result in assay [4], in [2], in assay [5], in assay [6], in assay [7] and in [8] was inactive. The call in assay [9] was inactive. In addition, the AC50 in assay [3] is 15.9 µM (active).
Consider `CC(C)(C)c1ccc(CCOc2ncnc3ccccc23)cc1`, for which the result in assay [1], in assay [4] and in [3] was inactive.
Consider `CCOP(=S)(OCC)SCSc1cc(Cl)ccc1Cl`, for which the outcome in [1], in [4], in assay [2] and in [3] was inactive.
In the case of `CCOCn1c(-c2ccc(Cl)cc2)c(C#N)c(Br)c1C(F)(F)F`, the call in [1], in [3] and in [9] was inactive. The AC50 in [4] was 1.92 µM (active).
On to `C=CC(Cl)CCl` (stereo not drawn), for which the AC50 in [1] was 20.2 µM (active); in [5] it was 0.0174 µM (active). The outcome in assay [4], in assay [6], in [7], in assay [8] and in [3] was inactive.
With `O=C(Cl)OCCOCCOC(=O)Cl`, the compound was called inactive in [1], in [4], in [2] and in assay [3].
With `CCCCN(CCCC)C(=S)[S-].CCCCN(CCCC)C(=S)[S-].[Ni+2]`, the result in assay [1], in assay [4], in [5], in assay [6], in [7] and in assay [8] was inactive.
As to `CCCSP(=S)(OCC)Oc1ccc(SC)cc1` (stereo not drawn), the call in assay [1], in assay [4], in [2] and in assay [3] was inactive.
On to `CCOC(=O)CCN(SN(C)C(=O)Oc1cccc2c1OC(C)(C)C2)C(C)C`, for which the AC50 in assay [1] was 26.2 µM (active); in assay [5] it was 31.1 µM (active); in assay [6], 32.5 µM (active); in [7], 20 µM (active); in assay [8], 28.8 µM (active). Also, the result in assay [2] and in assay [3] was inactive.
With `O=C(N[C@H]1CN2CCC1CC2)c1ccc2c(c1)OCCO2`, the result in [1], in assay [4], in assay [5], in [6], in assay [7] and in assay [8] was inactive.
For `O=NN1CCOCC1`, the result in assay [1], in assay [4], in assay [2], in assay [3] and in assay [9] was inactive.
With `COc1ccc(N)cc1`, the compound was classed as inactive in assay [1], in [2], in assay [3] and in [9].
Turning to `N#CS`, the compound was classed as inactive in assay [1], in assay [4], in [2] and in [9].
Take `Cc1cccc(N=Nc2ccc(N(C)C)cc2)c1`: the half-maximal activity concentration (AC50) in [1] is 5.01 µM (active). In addition, the result in [4], in assay [2], in assay [3] and in assay [9] was inactive.
Turning to `O=c1[nH]c(=O)n(Cl)c(=O)n1Cl`, the outcome in assay [1], in assay [4] and in assay [3] was inactive.
In the case of `C[C@@H]1O[C@@H](O[C@H]2C[C@@H](O)[C@]3(CO)[C@H]4[C@H](O)C[C@]5(C)[C@@H](C6=CC(=O)OC6)CC[C@]5(O)[C@@H]4CC[C@]3(O)C2)[C@H](O)[C@H](O)[C@H]1O`, the half-maximal activity concentration (AC50) in assay [1] was 19.5 µM (active); in assay [4], 0.62 µM (active); in assay [3], 0.0714 µM (active). Also, the compound was called inactive in assay [9].
For the compound `CCCCCCCCCCCCOS(=O)(=O)O`, the compound was called inactive in [1] and in assay [4]. Moreover, in [3], the AC50 was 3.86 µM (active) and 12.1 µM (active).
Regarding `O=C(CCl)Nc1ccccc1`, the AC50 is 2.21 µM (active) in assay [1], 8.75 µM (active) in assay [4] and 7.86 µM (active) in assay [2]. The call in assay [3] and in assay [9] was inactive.
Turning to `Cc1cc(Cl)ccc1N`, the AC50 in [1] was 27.4 µM (active) and 36.6 µM (active). The compound was classed as inactive in assay [4], in assay [5], in assay [6], in assay [7], in [8] and in [3].
With `Fc1cccc(Cl)c1CCl`, the AC50 in [1] is 26.3 µM (active). Further, the compound was classed as inactive in assay [9].
In the case of `c1ccc2sc(SNC3CCCCC3)nc2c1`, the AC50 in assay [1] was 80.6 µM (active); in assay [5], 1.16 µM (active). Further, the outcome in [4], in assay [6], in assay [7], in [8], in assay [3] and in assay [9] was inactive.
Turning to `CCOC(=O)OC1=C(c2cc(C)ccc2C)C(=O)NC12CCC(OC)CC2` (stereo not drawn), the AC50 in assay [1] is 69.8 µM (active). Also, the call in assay [4], in [2], in assay [3] and in assay [9] was inactive.
